# Test results: PubChem BioAssay AID556 (SRMLSC, 2006)
# In all, about 65,000 compounds went through this assay and about 320 (0.49%) were called active.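 The calls were made as follows: active = the 320 compounds with the highest percent inhibition in the single-dose primary screen, excluding strongly autofluorescent ones (cut at about 32% in these data); inactive = the rest, inconclusive results apart.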 What follows is part of a selection rich in actives, with near analogues and random picks from the rest.
# Tested on: diphosphomevalonate decarboxylase (Streptococcus pneumoniae D39)
# Assay: S. pneumoniae DPM-DC inhibitors, primary screen, biochemical, PK/LDH-coupled NADH fluorescence (AID 556);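 as to inhibition: kinetic rate of NADH fluorescence loss reporting ADP formed by the decarboxylase; 0% = full reaction rate with carrier and 100% = no-substrate background rate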
# Settings: purified DPM-DC, at 10 µM
# [1] = stronger effect = higher value unless noted
# [2] = measured here: pilot screen trials, stronger effect = higher value
compound,measurement,setting,value
c1ccc(CCc2nc(-c3ccncc3)no2)cc1,inhibition,[1],inactive
Cc1ccccc1CN1CCN(CC(=O)NCc2ccccn2)C1=O,inhibition,[1],inactive
COc1ccc2c(c1)C(C)=CC(C)(C)N2C(=O)CNCc1ccc2c(c1)OCO2,inhibition,[1],7% (inactive)
CC(C)c1nc2oc3c(N4CCN(C)CC4)ncnc3c2c2c1CCC2,inhibition,[1],inactive
Cc1cccc(C)c1NC(=O)CCCSc1nnc(-c2ccco2)n1-c1ccccc1,inhibition,[1],inactive
NC(=O)c1ccsc1NC(=O)c1ccco1,inhibition,[1],9% (inactive)
Cc1cc(C)c(C#N)c(SCS(=O)c2ccc(C(C)(C)C)cc2)n1 (stereo unspecified),inhibition,[1],inactive
O=C(CCS(=O)(=O)c1cccc2nonc12)NCCc1ccccc1Cl,inhibition,[1],inactive
COCCCN1C(=O)c2ccc(C(=O)Nc3ccc(OC)cc3OC)cc2C1=O,inhibition,[1],inactive
CCCN1C(=O)C(NC(C)=O)c2cc(OC)ccc21 (stereo unspecified),inhibition,[1],40% (active)
CCC1=C(C(=O)OC)C(c2cc(OC)ccc2OC)C(C#N)=C(N)O1 (stereo unspecified),inhibition,[1],"0% [measured here: pilot screen trials, stronger effect = higher value]"
same,outcome,[1],inactive
CCC(=O)c1ccc(OCC(O)CN2C(=O)NC(C)(C)C2=O)cc1 (stereo unspecified),inhibition,[1],inactive
CC1(C)CC(=O)C=C(NCc2ccncc2)C1,inhibition,[1],"2.5% [measured here: pilot screen trials, stronger effect = higher value]"
same,outcome,[1],inactive
Cn1c(=NC(=O)C2CC2)sc2cc(F)cc(F)c21,inhibition,[1],inactive
CCCC(=O)N=c1sc2cccc(F)c2n1C,inhibition,[1],inactive
Cn1c(=NC(=O)c2ccco2)sc2cccc(F)c21,inhibition,[1],37% (active)
c1ccc(-n2ncc3c2ncn2c(C4CCCCC4)nnc32)cc1,inhibition,[1],inactive
CC(=O)Nn1cc2c(=O)n(C)c(=O)n(C)c2c1,inhibition,[1],inactive
COc1cc(C(=O)N(Cc2ccc(N(C)C)cc2)C2CCS(=O)(=O)C2)cc(OC)c1OC (stereo unspecified),inhibition,[1],inactive
COc1ccc(OCC(=O)N2CCOCC2)cc1,inhibition,[1],inactive
CCCCOC(=O)Nc1nccs1,inhibition,stronger effect = higher value,1% (inactive)
same,inhibition,[2],4.5%
CN(C)CCNC(CC(=O)Nc1ccc(Cl)c(Cl)c1)C(=O)O (stereo unspecified),inhibition,[1],inactive
COc1cc(Cl)cc(C2NC(=O)NC(C)=C2C(=O)NCc2ccccc2)c1O (stereo unspecified),inhibition,[1],12% (inactive)
CCOc1ccc(C2C(C(=O)NC)=C(C)Nc3nc4ccccc4n32)cc1OC (stereo unspecified),inhibition,[1],inactive
Cc1onc(-c2ccccc2)c1C(=O)Nc1ccccc1C#N,inhibition,[1],5% (inactive)
CC(=O)N1CCc2cc(S(=O)(=O)Nc3ccccc3N3CCN(C)CC3)ccc21,inhibition,[1],1% (inactive)
CC(c1cccnc1)N(CCN(C)C)C(=O)Nc1ccc(Cl)c(Cl)c1 (stereo unspecified),inhibition,[1],inactive
COc1ccc(C(CNC(=O)c2cccnc2SC)N2CCOCC2)cc1 (stereo unspecified),inhibition,[1],inactive
COc1cc(C2C(C(=O)Nc3ccccc3OC)=C(C)Nc3ncnn32)ccc1O (stereo unspecified),inhibition,[1],inactive
Cc1cc(NC(=O)CSc2nnc(-c3ccc(Cl)s3)o2)no1,inhibition,[1],inactive
COc1ccc(OCCCC(=O)Nc2nnc(C3CCCO3)s2)cc1 (stereo unspecified),inhibition,[1],inactive
O=C(Nc1ccccc1N1CCN(C(=O)c2ccccc2)CC1)c1ccc2c(c1)OCO2,inhibition,[1],inactive
Cc1ccc(C)c(S(=O)(=O)N2CC(=O)Nc3ccccc32)c1,inhibition,[1],inactive
COc1ccc(S(=O)(=O)N2CCOCC2)cc1C(=O)Nc1nc2ccccc2s1,inhibition,[1],6% (inactive)
N#Cc1cccc(NC(=O)CCC2CCCC2)c1,inhibition,[1],inactive
CCCCn1nc(C(=O)N2CCc3ccccc32)c2ccccc2c1=O,inhibition,stronger effect = higher value,4% (inactive)
same,inhibition,[2],2%
Cc1cc(C)nc(SCc2nnc(SCC(=O)OC3CCCCC3)o2)n1,inhibition,[1],inactive
Cc1cc(C)cc(OCc2nnc(SCC(=O)OC3CCCCC3)o2)c1,inhibition,[1],inactive
O=C(c1cc(-c2cccs2)on1)N1CCCCC1,inhibition,[1],inactive
CC(=O)NCC(=O)N(C)C(C(=O)Nc1ccc2c(c1)OCCO2)c1ccccc1 (stereo unspecified),inhibition,[1],inactive
COc1ccc(-n2c(Cc3cccn3C)nnc2SCC(=O)Nc2cc(C)cc(C)c2)cc1,inhibition,[1],inactive
Cn1c2c(c(=O)n(C)c1=O)C1c3ccccc3OCC1C(C)(C)O2 (stereo unspecified),inhibition,[1],10% (inactive)
O=C(c1cc(-c2cccc(O)c2)on1)N1CCc2ccccc2C1,inhibition,[1],1% (inactive)
COc1ccc(OC)c(NC(=O)CN2CCN(C(=O)c3ccco3)CC2)c1,inhibition,[1],inactive
Cc1ccc(N2CCN(c3ccc(C)cc3)C2c2ccccn2)cc1,inhibition,[1],inactive
CCOC(=O)CCCNC(=O)CN1C(=O)NC(CCc2ccccc2)C1=O (stereo unspecified),inhibition,[1],inactive
COc1cc(Cl)c(S(=O)(=O)N2CCN(Cc3ccc4c(c3)OCO4)CC2)cc1Cl,inhibition,[1],inactive
CSc1ccc(NC(=O)N2CC(C)OC(C)C2)cc1 (stereo unspecified),inhibition,[1],inactive
COc1ccc2[nH]c(=O)c(CN(Cc3nnnn3CCc3ccccc3)CC3CCCO3)cc2c1 (stereo unspecified),inhibition,[1],2% (inactive)
COc1ccc(C2CC(c3ccc(Cl)cc3Cl)Nc3nc(N)nn32)cc1OC (stereo unspecified),inhibition,[1],inactive
O=C1[C@@H]2C(Cc3ccc(O)cc3)NC3(C(=O)Nc4ccc(F)cc43)[C@@H]2C(=O)N1c1ccc(F)cc1 (stereo partly specified),inhibition,[1],inactive
CCOC(=O)CSc1nccc(N(C)C)c1C#N,inhibition,[1],inactive
N#CCCN1CCN(S(=O)(=O)c2ccc(S(=O)(=O)N3CCCC3)cc2)CC1,inhibition,[1],7% (inactive)
COc1ccc2[nH]c(=O)c(CN(CC3CCCO3)C(=O)Nc3ccccc3)cc2c1 (stereo unspecified),inhibition,[1],33% (active)
O=C(O)CCCC(=O)Nc1ccccc1-n1ccnc1,inhibition,[1],inactive
COc1ccc(S(=O)(=O)N2CCC(C(=O)N3CCc4ccccc4C3)CC2)cc1OC,inhibition,[1],inactive
Cc1cc(=O)[nH]c(=S)[nH]1,inhibition,[1],inactive
CN(CC(=O)NC1CCCCC1)S(=O)(=O)c1cccc2cccnc12,inhibition,[1],inactive
CCOC(=O)c1ccc(N2C(=O)CC(N3CC(C)OC(C)C3)C2=O)cc1 (stereo unspecified),inhibition,[1],inactive
CCC(c1nnnn1Cc1ccccc1)N(Cc1cc2cc(OC)ccc2[nH]c1=O)CC1CCCO1 (stereo unspecified),inhibition,[1],5% (inactive)
Cc1nc(SCC(=O)Nc2cc(C)on2)c2c(C)c(C)sc2n1,inhibition,[1],inactive
CCOc1ccc(/C(O)=C2/C(=O)C(=O)N(Cc3cccnc3)C2c2ccc(N(C)C)cc2)c(C)c1 (stereo unspecified),inhibition,[1],2% (inactive)
Cc1ccc2cc3cc(C(=O)N4CCCCCC4)oc3nc2c1,inhibition,[1],33% (active)
CC(C)c1nc(-c2ccccn2)no1,inhibition,[1],inactive
Cc1ccc(N(C(=O)CC2NC(=O)NC2=O)C2(C(=O)NC3CCCC3)CCCCC2)cc1 (stereo unspecified),inhibition,[1],inactive
CCOC(=O)/C=c1\s/c(=C\c2ccccc2OC)c(=O)n1CC(=O)N1CCOCC1,inhibition,[1],4% (inactive)
COc1ccc(-n2nnc3c(=O)n(CC(=O)N4CCC(Cc5ccccc5)CC4)cnc32)cc1,inhibition,[1],inactive
COc1ccc(CCNC(=O)CN2CCC(n3nnc4cc(F)ccc43)CC2)cc1OC,inhibition,[1],inactive
CC1(C)CC(CCC(=O)Nc2ccccc2Cl)C(=O)O1 (stereo unspecified),inhibition,[1],inactive
Cc1nc(C)c(C(=O)Nc2cccc(C)c2C)o1,inhibition,[1],inactive
CCOC(=O)c1ccc(N2C(=O)CC(Sc3nc(O)c(CC)c(=O)[nH]3)C2=O)cc1 (stereo unspecified),inhibition,[1],inactive
O=C1NC2(CCCCC2)N=C1c1ccccc1,inhibition,[1],inactive
COc1cccc(C2/C(=C(/O)c3ccncc3)C(=O)C(=O)N2CCCN(C)C)c1 (stereo unspecified),inhibition,[1],16% (inactive)
Cc1cc(=O)cc(C)[nH]1,inhibition,[1],42% (active)
CC(=O)c1cc(-c2ccccc2)[nH]c1N1CCCC1,inhibition,[1],1% (inactive)
Cc1ccc(S(=O)(=O)N2CCCC2C(=O)NCc2ccco2)cc1 (stereo unspecified),inhibition,[1],4% (inactive)
O=C(O)c1ccc(-n2cccc2)cc1O,inhibition,[1],1% (inactive)
Cc1ccc(C(=O)N2CCCCCC2)cc1Br,inhibition,[1],inactive
CCOC(=O)CNC(=O)CSc1nnc(COc2ccc(Cl)cc2)n1CC,inhibition,[1],2% (inactive)
CCOC(=O)c1sc(NC(=O)c2cc(S(=O)(=O)N3CCOCC3)ccc2C)nc1C,inhibition,[1],11% (inactive)
O=C(Oc1ccccc1)c1ccc2nccnc2c1,inhibition,[1],inactive
Cc1oc(-c2ccccc2F)nc1CS(=O)(=O)CC(=O)NCCCN(C)C1CCCCC1,inhibition,[1],9% (inactive)
CCOc1ccccc1N(CC(=O)Nc1ccccc1C(=O)OC)S(C)(=O)=O,inhibition,[1],inactive
CCOc1ccc(-c2nnn(CC(=O)N3CCN(c4ccc(F)cc4)CC3)n2)cc1OCC,inhibition,[1],"0% [measured here: pilot screen trials, stronger effect = higher value]"
same,outcome,[1],inactive
O=C(CSc1nnnn1C1CCCC1)Nc1ccc2c(c1)OCCO2,inhibition,[1],inactive
CCOC(=O)c1c(-n2cnnn2)sc(C)c1C,inhibition,[1],2% (inactive)
